Experimental data as given in PubChem BioAssay AID651605 (National Center for Advancing Translational Sciences (NCATS), 2012).
Where “and” joins values, the source holds several entries; their conditions need not be identical. Equal values may be shown once. Inconclusive results are not listed. Unmarked numbers belong to inactive results. Calls of active or inactive are those of the source. The call rests on the fitted dose curve; in most records, active means well fitted inhibition curve with a large enough effect; inconclusive means small, poorly fitted or top-dose-only effect; inactive means flat fitted curve, though single readings scatter.

Biological target: Ubiquitin carboxyl-terminal hydrolase 1 (Homo sapiens) (UniProt O94782)
Sequence (O94782 whole entry, looked up): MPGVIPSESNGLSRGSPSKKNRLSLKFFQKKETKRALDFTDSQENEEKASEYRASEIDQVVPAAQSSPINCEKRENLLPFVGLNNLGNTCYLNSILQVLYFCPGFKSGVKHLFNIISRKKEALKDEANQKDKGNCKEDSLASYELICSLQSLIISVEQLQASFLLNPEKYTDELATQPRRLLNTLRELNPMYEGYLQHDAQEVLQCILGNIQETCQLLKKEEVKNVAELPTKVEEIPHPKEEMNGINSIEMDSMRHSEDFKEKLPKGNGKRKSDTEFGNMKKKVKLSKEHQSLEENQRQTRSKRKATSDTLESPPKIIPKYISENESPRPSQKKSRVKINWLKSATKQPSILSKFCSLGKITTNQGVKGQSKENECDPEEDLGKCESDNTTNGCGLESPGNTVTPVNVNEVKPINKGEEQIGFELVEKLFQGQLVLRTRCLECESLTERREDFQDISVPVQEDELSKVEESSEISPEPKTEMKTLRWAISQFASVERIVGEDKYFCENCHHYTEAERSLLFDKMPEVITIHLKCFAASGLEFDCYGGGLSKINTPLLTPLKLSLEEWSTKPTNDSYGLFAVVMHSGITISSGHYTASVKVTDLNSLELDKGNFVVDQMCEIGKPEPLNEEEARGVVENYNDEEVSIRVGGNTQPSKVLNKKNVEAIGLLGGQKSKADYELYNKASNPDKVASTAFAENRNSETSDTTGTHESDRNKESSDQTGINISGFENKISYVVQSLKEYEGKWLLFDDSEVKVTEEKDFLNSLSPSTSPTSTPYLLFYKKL
Assay: Inhibitors of USP1/UAF1: SAR in Primary Assay
Conditions: Recombinant USP1/UAF1, Ub-Rhodamine cleavage fluorescence; series mostly up to 57.1 µM; activity change, negative = inhibition: at the top concentration
Description: Deubiquitinating enzymes (DUBs) are a class of enzymes that can cleave isopeptide bond formed between the C-terminal carboxylate of ubiquitin and a lysine side-chain amino group on the target protein. Among them, ubiquitin specific proteases (USPs) constitute the largest DUB family. Human USPs are emerging as promising targets for pharmacological intervention because of their connection to a number of human diseases, including prostate, colon and breast cancer (1, 2), pediatric acute lymphoblastic leukemia (3), and familial cylindromatosis (4). The advantage of inhibiting USPs lies in the potential specificity of therapeutic intervention that can lead to better efficacy and reduce nonspecific side effects. In a collaboration between the University of Delaware and the NIH Chemical Genomics Center, a high-throughput screen assay was developed to screen for USP1/UAF1 inhibitors (5). This assay was used to test the analogs that were synthesized based on SAR around the original hit. NIH Chemical Genomics Center [NCGC] NIH Molecular Libraries Probe Centers Network [MLPCN] MLPCN Grant: DA030552-01 Assay Submitter (PI): Zhihao Zhuang, University of Delaware 1. Priolo, C., et al. (2006) The isopeptidase USP2a protects human prostate cancer from apoptosis. Cancer Res 66, 8625-8632 2. Popov, N., et al. (2007) The ubiquitin-specific protease USP28 is required for MYC stability. Nat Cell Biol 9, 765-774 3. De Pitta, C., et al. (2005) A leukemia-enriched cDNA microarray platform identifies new transcripts with relevance to the biology of pediatric acute lymphoblastic leukemia. Haematologica 90, 890-898 4. Kovalenko, A., et al. (2003) The tumour suppressor CYLD negatively regulates NF-kappaB signalling by deubiquitination. Nature 424, 801-805 5. Chen, J., et al. (2011) Selective and cell-active inhibitors of the USP1/ UAF1 deubiquitinase complex reverse cisplatin resistance in non-small cell lung cancer cells. Chem Bio 18(11):1390-400.
3 microliters of reagents (buffer in columns 3 and 4 as negative control and 1nM USP1/UAF1 complex in columns 1, 2, and 5-48) are dispensed into Greiner black solid bottom 1536-well assay plates. Compounds are then transferred via Kalypsys pin tool equipped with 1536-pin array (10nl slotted pins, V&P Scientific, San Diego, CA). Following an incubation step of 15 min at room temperature, 1ul of Ub-Rho substrate (150nM final concentration) is added to initiate the reaction. The plates are immediately centrifuged at 1000 rpm for 15 seconds, and subsequently transferred to a ViewLux high-throughput CCD imager (PerkinElmer) wherein kinetic measurements of fluorescence are acquired using 480 nm excitation/540 nm emission filter set (6 reads every 60 seconds, see Table 1). All reagents are diluted in an assay buffer consisting of 50mM HEPES (pH 7.8), 0.5mM EDTA, 0.1 mg/ml BSA, 1mM TCEP, and 0.01% Tween-20.

| Structure (SMILES) | Potency | activity change, negative = inhibition [%] |
| --- | --- | --- |
| Cc1cccc(C(CO)Nc2nc(-c3ccccc3C(C)C)ncc2C)c1 (stereo not given) | 1080 nM (active) |  |
| Cc1cnc(-c2ccccc2C(C)C)nc1NCc1ccc(C2CCCNC2)cc1 (stereo not given) | 7640 nM (active) |  |
| CN(Cc1ccc(-c2ccccc2)cc1)c1nc(-c2ccccc2C(F)(F)F)nc2ccccc12 | 4290 nM (active) |  |
| Cc1cnc(-c2ccccc2C(F)(F)F)nc1NCc1ccc(-c2cccnc2)cc1 | 271 nM (active) |  |
| FC(F)(F)c1ccccc1-c1nc(NCC#Cc2cccnc2)c2ccccc2n1 | 4.82 µM (active) and 7.64 µM (active) |  |
| CC(C)c1ccccc1-c1ncc(F)c(NCc2ccc(-n3ccnn3)cc2)n1 | 17.1 nM (active) |  |
| COc1ccccc1-c1nc(NCc2ccc(-c3cccnc3)cc2)c2ccccc2n1 | 681 nM (active) |  |
| Nc1nc(NCc2ccc(-c3cccnc3)cc2)c2ccccc2n1 |  | -16.9 |
| FC(F)(F)c1cc(-c2ccc(CNc3nc(-c4ccccc4C(F)(F)F)nc4ccsc34)cc2)ccn1 | 3410 nM (active) |  |
| Cc1cnc(-c2ccccc2C(C)C)nc1NCc1ccc(C#N)cc1 | 482 nM (active) |  |
| CC(C)c1ccccc1-c1nc2c(c(NCc3ccc(-c4cccnc4)cc3)n1)CCC2 | 136 nM (active) |  |
| CC(C)c1ccccc1-c1ncc(F)c(NCc2ccc(-c3cccnc3)s2)n1 | 242 nM (active) |  |
| CC(C)c1ccccc1-c1nc(NCc2ccc(-c3cccnc3)cc2)c2ccsc2n1 | 242 nM (active) |  |
| Cc1cnc(-c2ccccc2C2COC2)nc1NCc1ccc(-n2ccnn2)cc1 |  | -9.72 |
| N#Cc1c(-c2ccccc2C(F)(F)F)nc2ccccc2c1NCc1ccc(-c2cccnc2)cc1 | 9610 nM (active) |  |
| Cc1cnc(-c2ccccc2C(C)C)nc1NCc1ccc(C(N)=O)cc1 | 4290 nM (active) |  |
| Cc1cnc(-c2ccccc2C(C)C)nc1NCC1CCN(c2cccnc2)CC1 | 48.2 nM (active) |  |
| CC(C)c1ccccc1-c1nc(NCc2ccc(-c3cccnc3)cc2)c2[nH]cnc2n1 | 121 nM (active) |  |
| Brc1ccccc1-c1nc(NCc2ccc(-c3cccnc3)cc2)c2ccccc2n1 | 961 nM (active) |  |
| CC(C)c1ccccc1-c1nc(NCC2CCN(c3cccnc3)CC2)c2ccccc2n1 | 85.7 nM (active) |  |

| Structure (SMILES) | Potency | activity change, negative = inhibition [%] |
| --- | --- | --- |
| Cc1cc(NCc2ccc(-c3cccnc3)cc2)nc(-c2ccccc2C(C)C)n1 | 482 nM (active) |  |
| Fc1ccccc1-c1nc(NCc2ccc(-c3cccnc3)cc2)c2ccccc2n1 | 3410 nM (active) |  |
| Cc1cnc(-c2ccccc2CO)nc1NCc1ccc(-c2cccnc2)cc1 | 8570 nM (active) |  |
| COc1ccccc1-c1ncc(C)c(NCc2ccc(-c3cccnc3)cc2)n1 | 764 nM (active) |  |
| Cc1ccccc1-c1nc(NCc2ccc(-c3cccnc3)cc2)c2ccccc2n1 | 482 nM (active) |  |
| CC(C)c1ccccc1-c1ncc(F)c(NCc2ccc(-c3cccnc3)cc2)n1 | 60.7 nM (active) |  |
| O=[N+]([O-])c1ccccc1-c1nc(NCc2ccc(-c3cccnc3)cc2)c2ccccc2n1 | 4290 nM (active) |  |
| CC(C)c1ccccc1-c1ncc(F)c(NC(C)(C)c2ccc(-c3cccnc3)cc2)n1 | 192 nM (active) |  |
| Cc1cnc(-c2ccccc2C(C)C)nc1NCc1ccc(-c2ccc(F)nc2)cc1 | 60.7 nM (active) |  |
| CC(C)c1ccccc1-c1ncc(F)c(NCC2CCN(c3cnccn3)C2)n1 (stereo not given) | 4290 nM (active) |  |
| FC(F)(F)c1ccccc1-c1nc(NCc2ccc(N3CCOCC3)cc2)c2ccccc2n1 | 7640 nM (active) |  |
| Cc1cnc(-c2ccccc2CO)nc1NCC1CCN(c2cccnc2)CC1 | 7640 nM (active) |  |
| c1cncc(-c2ccc(CNc3nc(N4CCOCC4)nc4ccccc34)cc2)c1 |  | -18.2 |
| Cc1cnc(-c2ccccc2C(C)C)nc1NCc1ccc(-c2cn[nH]n2)cc1 | 242 nM (active) |  |
| Cc1cnc(-c2ccccc2C(F)F)nc1NCc1ccc(-c2cccnc2)cc1 | 341 nM (active) |  |
| N#Cc1ccc(-c2nc(NCc3ccc(-c4ccnc(C(F)(F)F)c4)cc3)c3ccccc3n2)cc1 |  | -19.2 |
| Fc1cc(Cl)cc(-c2ccc(CNc3nc(-c4ccccc4C(F)(F)F)nc4ccccc34)cc2)c1 | 2410 nM (active) |  |
| CC(Nc1nc(-c2ccccc2C(F)(F)F)nc2ccccc12)c1ccc(-c2ccncc2)cc1 (stereo not given) | 5410 nM (active) |  |
| Fc1cnc(-c2ccccc2C(F)F)nc1NCC1CCN(c2cnccn2)CC1 | 2410 nM (active) |  |
| CC(C)c1ccccc1-c1nc2c(c(NCc3ccc(-c4cccnc4)cc3)n1)CNC2 | 1520 nM (active) |  |
